We go through eight compounds from PubChem BioAssay (NCI).

This is part of a sample that, as a whole, favours compounds with a hit. Of some 83,000 tested, about 20% had one in any assay.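 Growth was measured after 48 h exposure to one concentration of compound in 96-well plates. Values under 10 count as active.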 Values without a mark were called inactive. Activity calls are given as the source filed them.

Test systems include HCT-15 colon; HT29 colon; SNB-75 CNS; SNB-19 CNS; U251 CNS; PC-3 prostate; SK-MEL-5 melanoma; UACC-62 melanoma; LOX IMVI melanoma; SK-MEL-28 melanoma; SK-MEL-2 melanoma; EKVX NSCLC; SN12C renal; UO-31 renal; TK-10 renal; ACHN renal; CAKI-1 renal; CCRF-CEM leukemia; MOLT-4 leukemia.
Common to all, as to test: NCI-60 one-dose screen, 48 h (100 = growth as untreated, 0 = no growth, -100 = all killed)
What all share (conditions): 10 µM unless noted

In the case of `COc1ccc(/C=C2\Oc3cc(OCCCCCN4CCCCC4)ccc3C2=O)cc1OC`, the growth in the assay on HCT-15 colon was 49.3%; in the assay with HT29 colon it was -59.2% (active); in the assay with SNB-75 CNS, 81%; with SNB-19 CNS, 91%; with U251 CNS, 87%; in the assay on PC-3 prostate, 79.2%. The growth in the assay with SK-MEL-5 melanoma is 66.7%; in the assay with UACC-62 melanoma, 96.2%; with LOX IMVI melanoma, 63.2%; in the assay on SK-MEL-28 melanoma it was 99.4%; with SK-MEL-2 melanoma, 92.4%; with EKVX NSCLC, 78.7%. The growth was 86% in the assay on SN12C renal; 73.8% with UO-31 renal; 82% in the assay with TK-10 renal; 100% with ACHN renal; 94.3% in the assay on CAKI-1 renal; 15.2% with CCRF-CEM leukemia. In addition, the growth in the assay on MOLT-4 leukemia is 70.2%.
Consider `Cn1ccnc1C(=O)/C=C/c1ccc(CC(=O)Nc2ccc(F)cc2)cc1`, for which the growth with HCT-15 colon was 14.1%; in the assay on HT29 colon it was -26% (active); in the assay with SNB-75 CNS, -7.25% (active); in the assay with SNB-19 CNS, 19%; with U251 CNS, 9.49% (active); in the assay with PC-3 prostate it was 36.1%. The growth in the assay on SK-MEL-5 melanoma was 34%; with UACC-62 melanoma, 54.3%; with LOX IMVI melanoma, 15.2%; in the assay on SK-MEL-28 melanoma, 85.9%; in the assay with SK-MEL-2 melanoma, 102%; with EKVX NSCLC, 57.9%. Besides, the growth is 23.9% in the assay with SN12C renal; 37.2% with UO-31 renal; 71.9% in the assay with TK-10 renal; 69.3% in the assay on ACHN renal; 38.1% with CAKI-1 renal; 6.85% (active) in the assay with CCRF-CEM leukemia. In addition, the growth in the assay on MOLT-4 leukemia was 20.6%.
With `CC(C)(C)c1cc(/C=N/NC(=O)c2ccccc2NC(=O)c2cccs2)c(O)c(C(C)(C)C)c1`, the growth with HCT-15 colon was 17.1%; in the assay with HT29 colon, 25.3%; in the assay on SNB-75 CNS, 34.9%; with SNB-19 CNS, 40.6%; in the assay with U251 CNS, 13.8%; in the assay on PC-3 prostate it was 30.3%. Also, the growth was 22.9% with SK-MEL-5 melanoma; 13.1% in the assay on UACC-62 melanoma; -34.2% (active) with LOX IMVI melanoma; 51.5% in the assay with SK-MEL-28 melanoma; 36.9% in the assay with SK-MEL-2 melanoma; 35% in the assay with EKVX NSCLC. Moreover, the growth with SN12C renal was 40.6%; in the assay with UO-31 renal, 10.7%; in the assay with TK-10 renal, 28.8%; in the assay with ACHN renal, 21.9%; with CAKI-1 renal, 19.8%; with CCRF-CEM leukemia it was 4.59% (active). In addition, the growth in the assay on MOLT-4 leukemia was 16.5%.
As to `COc1ccc(C(=O)c2cc(C)c(OC)c(C)c2)c(OC)c1OC(=O)C(Cl)Cl`, the growth with HCT-15 colon was 3.34% (active); in the assay with HT29 colon, 22.4%; in the assay on SNB-75 CNS, 56.3%; in the assay with SNB-19 CNS it was 22.2%; in the assay with U251 CNS it was 13.5%; with PC-3 prostate it was 19.1%. For the same compound, the growth in the assay with SK-MEL-5 melanoma was -20.8% (active); in the assay on UACC-62 melanoma, 29.3%; in the assay with LOX IMVI melanoma, 20.3%; in the assay with SK-MEL-28 melanoma, 53.3%; with SK-MEL-2 melanoma it was 24.4%; with EKVX NSCLC, 58.4%. Further, the growth in the assay with SN12C renal is 30.1%; in the assay with UO-31 renal, 35.3%; with TK-10 renal, 50.9%; in the assay on ACHN renal, 18.3%; in the assay with CAKI-1 renal, 39.8%; with CCRF-CEM leukemia, 11.1%. Also, in the assay with MOLT-4 leukemia, the growth is 20.7%.
In the case of `CN1C(=O)NC(c2ccc3c(c2)OCO3)C=C1c1ccccc1` (configuration not stated), the growth is 77.8% with HCT-15 colon; 84.2% in the assay on HT29 colon; 80.2% with SNB-75 CNS; 92.5% in the assay with SNB-19 CNS; 72% in the assay with U251 CNS; 102% in the assay with PC-3 prostate. The growth with SK-MEL-5 melanoma was 99%; in the assay with UACC-62 melanoma, 89.8%; in the assay on LOX IMVI melanoma, 96.5%; in the assay on SK-MEL-28 melanoma, 106%; with SK-MEL-2 melanoma, 100%; in the assay on EKVX NSCLC it was 95.4%. For the same compound, the growth in the assay on SN12C renal is 89%; in the assay with UO-31 renal, 64.7%; in the assay on TK-10 renal, 85%; in the assay on ACHN renal, 105%; in the assay on CAKI-1 renal it was 82.8%; in the assay on CCRF-CEM leukemia it was 87.2%. Further, in the assay on MOLT-4 leukemia, the growth is 94.3%.
Regarding `CN(C)c1ccc(Nc2c3ccccc3nc3cc(NC(=O)CCN4CCCC4)ccc23)cc1`, the growth in the assay with HCT-15 colon is -18.4% (active); in the assay on HT29 colon it was 1.99% (active); with SNB-75 CNS, -0.0133% (active); in the assay on SNB-19 CNS it was -7.13% (active); in the assay on U251 CNS, -48.6% (active); in the assay with PC-3 prostate, -25.4% (active). Further, the growth in the assay on SK-MEL-5 melanoma was 0.523% (active); in the assay with UACC-62 melanoma, 15.5%; in the assay on LOX IMVI melanoma it was -74.8% (active); in the assay with SK-MEL-28 melanoma, -34.7% (active); in the assay on SK-MEL-2 melanoma, 24%; in the assay with EKVX NSCLC, 9.96% (active). Besides, the growth in the assay on SN12C renal was -7.36% (active); in the assay with UO-31 renal, -53.1% (active); with TK-10 renal, -12.7% (active); in the assay on ACHN renal, 1.64% (active); with CAKI-1 renal, -47.6% (active); with CCRF-CEM leukemia, -15% (active). In the assay on MOLT-4 leukemia, the growth was -8.89% (active).
Consider `N=C(N)c1ccc(OCCCCCCCCCCOc2ccc(C(=N)N)cc2)cc1`, for which the growth in the assay on HCT-15 colon was 37.3%; with HT29 colon it was -90.8% (active); in the assay on SNB-75 CNS, -76.9% (active); with SNB-19 CNS, -91.9% (active); with U251 CNS, -85.5% (active); in the assay on PC-3 prostate it was -91.3% (active). Moreover, the growth in the assay on SK-MEL-5 melanoma was -96.1% (active); in the assay on UACC-62 melanoma it was -97.2% (active); in the assay on LOX IMVI melanoma, -97.3% (active); with SK-MEL-28 melanoma, -93.9% (active); with SK-MEL-2 melanoma it was -90.3% (active); with EKVX NSCLC, -84.4% (active). Further, the growth with SN12C renal is -96.3% (active); in the assay with UO-31 renal, 43.9%; with TK-10 renal it was -93.5% (active); in the assay on ACHN renal, -21.3% (active); with CAKI-1 renal it was -94.8% (active); with CCRF-CEM leukemia it was -47.8% (active). Besides, the growth in the assay with MOLT-4 leukemia was -61% (active).
`CC1(C)c2[nH]c3ccccc3c2C[C@]2(C)[C@H]3C(=O)C=C4[C@@H]5C[C@@](C)(C(N)=O)CC[C@]5(C)CC[C@@]4(C)[C@]3(C)CC[C@@H]12`: the growth in the assay with HCT-15 colon is 65.8%; in the assay with HT29 colon, 56.3%; in the assay with SNB-75 CNS it was 89.3%; in the assay on SNB-19 CNS, 78.6%; in the assay on U251 CNS, 70.4%; in the assay with PC-3 prostate it was 42.1%. Also, the growth is 72% in the assay with SK-MEL-5 melanoma; 70.6% in the assay on UACC-62 melanoma; 83% in the assay with LOX IMVI melanoma; 93.3% with SK-MEL-28 melanoma; 81.8% in the assay on SK-MEL-2 melanoma; 68.4% in the assay on EKVX NSCLC. Moreover, the growth in the assay with SN12C renal is 72%; with UO-31 renal it was 42.6%; in the assay with TK-10 renal, 70.5%; with ACHN renal, 76.7%; in the assay on CAKI-1 renal, 82.8%; with CCRF-CEM leukemia it was 66.7%. Besides, in the assay with MOLT-4 leukemia, the growth is 32.6%.
